Reference: PubChem BioAssay (NCI)
The panel holds about 83,000 compounds, 20% with a hit somewhere; the sample as a whole holds those more often.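 Cell lines were cultured in 96-well plates, exposed to a single compound concentration, and assessed for percent growth 48 hours later.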 A number with no mark means an inactive call. Activity calls are given as the source filed them. Rule for the calls: active = growth percent below 10; inactive = the rest.

Key:
Experiment in all cases: NCI-60 one-dose screen, 48 h (100 = growth as untreated, 0 = no growth, -100 = all killed)
Conditions in all cases: 10 µM unless noted
SR leukemia = tested on: SR leukemia
RPMI-8226 leukemia = tested on: RPMI-8226 leukemia
OVCAR-8 ovarian = tested on: OVCAR-8 ovarian
OVCAR-5 ovarian = tested on: OVCAR-5 ovarian
OVCAR-4 ovarian = tested on: OVCAR-4 ovarian
SK-OV-3 ovarian = tested on: SK-OV-3 ovarian
IGROV1 ovarian = tested on: IGROV1 ovarian
OVCAR-3 ovarian = tested on: OVCAR-3 ovarian
HS 578T breast = tested on: HS 578T breast
NCI/ADR-RES ovarian = tested on: NCI/ADR-RES ovarian
T-47D breast = tested on: T-47D breast
BT-549 breast = tested on: BT-549 breast
MDA-MB-435 melanoma = tested on: MDA-MB-435 melanoma
SW-620 colon = tested on: SW-620 colon
MCF7 breast = tested on: MCF7 breast
HCT-116 colon = tested on: HCT-116 colon
HCC-2998 colon = tested on: HCC-2998 colon
KM12 colon = tested on: KM12 colon

Structure (SMILES) | growth (SR leukemia) | growth (RPMI-8226 leukemia) | growth (OVCAR-8 ovarian) | growth (OVCAR-5 ovarian) | growth (OVCAR-4 ovarian) | growth (SK-OV-3 ovarian) | growth (IGROV1 ovarian) | growth (OVCAR-3 ovarian) | growth (HS 578T breast) | growth (NCI/ADR-RES ovarian) | growth (T-47D breast) | growth (BT-549 breast) | growth (MDA-MB-435 melanoma) | growth (SW-620 colon) | growth (MCF7 breast) | growth (HCT-116 colon) | growth (HCC-2998 colon) | growth (KM12 colon)
COc1c(N2CC3CCCNC3C2)c(F)cc2c(=O)c(C(=O)N/N=C/c3ccc4c(c3)OCO4)cn(C3CC3)c12 (configuration not stated) | -24.3% (active) | 60.9% | 54% | 87.3% | 90.5% | 99.7% | 51% | 29.4% | 103% | 63.6% | 76.7% | 94.9% | 102% | 47.1% | 14.6% | 32.7% | 54.8% | 88%
NC(N)=Nc1ccc(Oc2cccc(Nc3ccc(Cl)cc3)c2)cn1 | -57.8% (active) | -41.8% (active) | 29.4% | 48.3% | 20.2% | 53.2% | 14.4% | -14.3% (active) | 34.1% | 56.5% | 26.1% | 65.7% | 14.3% | -71.8% (active) | -76.7% (active) | -73.4% (active) | -89.1% (active) | -92.6% (active)
COc1ccccc1-n1cc(C#N)c(N)c1C(=O)c1ccc(C)cc1 | 49.4% | 99.7% | 95% | 103% | 103% | 93.5% | 84.6% | 94.6% | 85.6% | 60.2% | 82.1% | 83.9% | 5.3% (active) | 52.4% | 51.3% | 76.8% | 80.9% | 59.6%
CC[C@]12C=CCN3CC[C@@]4(c5cc(NC(=O)COc6cc(O)c7c(=O)cc(-c8ccccc8)oc7c6)c(OC)cc5N(C)[C@H]4[C@@](O)(C(=O)OC)[C@@H]1OC(C)=O)[C@@H]32 | -30.7% (active) | -31.6% (active) | -17.7% (active) | -86% (active) | -66.9% (active) | -86.1% (active) | -77.7% (active) | -86.2% (active) | 2.1% (active) | -49.9% (active) | -60.5% (active) | -36.2% (active) | -44.7% (active) | 7.84% (active) | -44.3% (active) | -89.2% (active) | -98.2% (active) | -82.2% (active)
O=C(c1ccc(O)cc1)[C@@H]1CN[C@@]2(C(=O)Nc3ccccc32)[C@H]1c1ccc(F)cc1 | 87.5% | 95.4% | 99.2% | 104% | 102% | 115% | 95.3% | 117% | 110% | 99.2% | 99.3% | 79.7% | 107% | 105% | 99% | 104% | 113% | 102%
COc1ccc(NC(=O)CSc2nnc(-c3ccc4nc(-c5ccc(OC)c(OC)c5)[nH]c4c3)o2)cc1OC | 104% | 98.6% | 101% | 95.2% | 106% | 120% | 91.3% | 108% | 97.5% | 96.1% | 90.3% | 90.7% | 102% | 105% | 91.9% | 98.1% | 111% | 101%
C#C[C@]1(O)CC[C@H]2[C@@H]3CC=C4c5sc(-c6ccc(C)cc6)nc5CC[C@]4(C)[C@H]3CC[C@@]21C | 0.0897% (active) | -27.4% (active) | 58.4% | 93.5% | 65.3% | -7.23% (active) | 49.3% | 62% | -26.9% (active) | 56.6% | 50.4% | 47.8% | -46.4% (active) | -37.5% (active) | 1.73% (active) | 29.4% | 62.6% | 12.7%
CC1(C)CC[C@]2(C(=O)N3CCOCC3)CC[C@]3(C)C(=CC[C@@H]4[C@@]5(C)C/C(=C/c6ccco6)C(=O)C(C)(C)[C@@H]5CC[C@]43C)[C@@H]2C1 | 44.6% | 55.6% | 91.3% | 96.8% | 60.9% | 109% | 86.7% | 86.9% | 83.5% | 96.6% | 75.7% | 97.4% | 88.7% | 74.1% | 64% | 62.1% | 103% | 95.7%
Nc1ccccc1NC(=O)c1ccc(NC(=O)C/C=C/c2cccnc2)cc1 | 30.7% | 6.76% (active) | 26.3% | 29.7% | 39.8% | 44.5% | 23.3% | 33.2% | 30.3% | 50.8% | 12.2% | 25.1% | 26.3% | 15.7% | 17.4% | -29.3% (active) | 9.69% (active) | 33.2%
